Reference: PubChem BioAssay AID1053115 (Broad Institute, 2014)
Results with a measured potency or affinity are listed apart. Active and inactive are the calls of the source.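 How the source made its calls: active means cytotoxic compounds whose fitted half-maximal concentration is at most twice the top valid tested dose; inconclusive means flat curve showing 30 to 70% signal loss, or poor fit; inactive means the rest.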

Assay: A549 cell cytotoxicity, dose response, cytotoxicity control, 24 h, CellTiter-Glo luminescence, cherry-picks (AID 1053115)
Conditions: A549 viability, CellTiter-Glo ATP luminescence; series mostly up to 30 µM; activity change, negative = cytotoxicity: at the top concentration

| SMILES | activity change, negative = cytotoxicity |
| --- | --- |
| C[C@H](O)C#Cc1ccc2c(c1)O[C@@H](CN(C)Cc1ccccc1)[C@H](C)CN([C@H](C)CO)S2(=O)=O | -12% (inactive) |
| C[C@@H]1CN([C@H](C)CO)S(=O)(=O)c2ccc(C#C[C@@H](C)O)cc2O[C@@H]1CN(C)Cc1ccccc1 | -5.16% (inactive) |
| C[C@H](O)C#Cc1ccc2c(c1)O[C@H](CN(C)Cc1ccc(-c3ccccc3)cc1)[C@H](C)CN([C@@H](C)CO)S2(=O)=O | 9.92% (inactive) |
| COc1ccccc1CN1CC[C@H]2[C@H](CO)Nc3ccc(-c4ccc(C(=O)N(C)C)cc4)cc3[C@H]21 | -9.71% (inactive) |
| C[C@@H](O)C#Cc1ccc2c(c1)O[C@@H](CN(C)Cc1ccncc1)[C@@H](C)CN([C@@H](C)CO)S2(=O)=O | 11.4% (inactive) |
| CO[C@H]1CN(C)C(=O)c2ccc(NC(=O)c3ccc(F)cc3)cc2OC[C@H](C)N(C(=O)c2ccc(F)cc2)C[C@@H]1C | 5.66% (inactive) |
| COc1ccccc1CN1CC[C@@H]2[C@H]1c1cc(-c3ccc(C(=O)N(C)C)cc3)ccc1N[C@@H]2CO | 0.92% (inactive) |
| C[C@H](CO)N1C[C@H](C)[C@@H](CN(C)Cc2ccccc2)Oc2cc(C#C[C@@H](C)O)ccc2S1(=O)=O | -11.4% (inactive) |
| CN1c2ccc(C#Cc3cccnc3)cc2[C@H]2[C@H](CCN2C(=O)C2CCCCC2)[C@@H]1CO | 5.27% (inactive) |
| CN1c2ccc(C#Cc3cccnc3)cc2[C@@H]2[C@@H](CCN2C(=O)C2CCCCC2)[C@H]1CO | -3.85% (inactive) |
| CN1c2ccc(C#Cc3cccnc3)cc2[C@H]2[C@H](CCN2C(=O)C2CCCCC2)[C@H]1CO | -14.6% (inactive) |
| C[C@H]1CCCCO[C@H](CN(C)S(=O)(=O)c2ccc(Cl)cc2)[C@@H](C)CN([C@@H](C)CO)C(=O)c2cc(NC(=O)Nc3ccc(F)cc3)ccc2O1 | -3.3% (inactive) |
